Cycloheximide cs – affects cycloheximide protein synthesis inhibition readout, counter-screen. 300,000 tested, 12% active. cell reporter, cycloheximide protein synthesis inhibition counterscreen. AID 2314. max response, %; in the data active = max response mostly above about 13%, no sharp cut-off; inactive = mostly below about 14%; also: read at 38.3 µM for the half of the compounds with a filed dose
MARV entry inh – blocks Marburg virus binding to or entry into cells | Potency, µM (series often up to 37.8 µM), hits mostly inhibitors | AID 540276 | Marburg virus pseudotyped entry inhibition, cell reporter | 300,000 tested, 1.8% active; calls by dose curve; tested in HEK293 cells
AMA1 RON2 block – disrupts binding of P. falciparum AMA1 to RON2. AlphaScreen AMA1-biotinylated RON2 peptide binding. Potency, µM (highest dose often 58.2 µM), most hits filed as inhibitors. 360,000 tested, 0.2% active; active = well fitted inhibition curve with a large enough effect; inconclusive = small, poorly fitted or top-dose-only effect; inactive = no such curve, though single readings can be large or run the other way; also: nearly all actives have a fitted effect of over 45% in size
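AMA1 (3D7) with his tag at 25 nM final met compounds first, then biotinylated RON2 peptide at 25 nM; detection used donor plus acceptor beads, 10 µg/mL apiece, read by AlphaScreen after 30 min at room temperature.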
Shiga inhibitor – inhibitors of Shiga toxin in Vero cells; Vero cells, Shiga toxin protein synthesis inhibition reporter; inhibition, % at 38.7 µM; 290,000 tested, 9.2% active; in the data active = inhibition mostly above about 28%, no sharp cut-off; inactive = mostly below about 43%
LASV entry inh – inhibitors of Lassa virus binding or cell entry; Lassa virus pseudotype entry inhibition, cell reporter; Potency, µM (series often up to 37.9 µM), usual class: inhibitors; 300,000 tested, 1.2% active; AID 540256; calls by dose curve; tested in HEK293 cells; also: nearly all actives have a fitted effect of over 50% in size
Hits are given with their value; [ ] = another dose, or the depositor's remark. The full list was thinned out, with hits kept by preference.

Cc1ccc(NC(=O)c2ccccc2F)c(NC(=O)c2ccccc2F)c1 was read as MARV entry inh inconclusive, AMA1 RON2 block inactive and LASV entry inh inconclusive.
For O=C(/C=N\O)NCCCN1CCOCC1 the results were MARV entry inh inactive.
Screening Cc1onc(-c2c(F)cccc2Cl)c1C(=O)N(Cc1ccccc1)C(C)C returned Cycloheximide cs inactive, MARV entry inh inconclusive, AMA1 RON2 block inactive, Shiga inhibitor inactive and LASV entry inh inconclusive.
`CCN1c2ccccc2NC2C1C(C(C)=O)C(=O)N2c1ccc(Cl)cc1` (stereo not given) gave Cycloheximide cs inactive, MARV entry inh inconclusive, AMA1 RON2 block inactive, Shiga inhibitor inactive and LASV entry inh inconclusive.
`CC(=O)NCCCOc1ccc([N+](=O)[O-])cc1Cl` gave Cycloheximide cs 16.5, AMA1 RON2 block inactive and Shiga inhibitor inactive.
For COCCCNc1ncnc2c1c(-c1ccccc1)cn2-c1ccc(C)c(Cl)c1 the results were LASV entry inh inactive.
O=[N+]([O-])c1cc(-c2nc(-c3ccccc3)no2)ccc1N1CCOCC1 was read as MARV entry inh inconclusive and LASV entry inh inactive.
For Cn1ccsc1=NC(=O)c1ccccc1F the results were Cycloheximide cs inactive, MARV entry inh inconclusive, AMA1 RON2 block inactive, Shiga inhibitor inactive and LASV entry inh inactive.
`O=C(CCl)Nc1ccc(N2CCCCCC2)cc1` gave Cycloheximide cs 20.1, MARV entry inh inconclusive, AMA1 RON2 block inactive, Shiga inhibitor inactive and LASV entry inh inconclusive.
O=C(NC1=NCCS1)c1ccc(Cl)c(S(=O)(=O)N2CCOCC2)c1 was read as Cycloheximide cs inactive, AMA1 RON2 block inactive and Shiga inhibitor inactive.
For CC1=CC(C)(C)N(S(=O)(=O)c2ccc(C)cc2)c2cc(C)ccc21 the results were Cycloheximide cs inactive, MARV entry inh 2.6µM, AMA1 RON2 block inactive, Shiga inhibitor inactive and LASV entry inh inconclusive.
`O=C(NC(c1cccnc1)C(F)(F)F)c1cc(COc2ccc3c(c2)CCCC3)on1` (stereo not given) gave Cycloheximide cs 46.1, AMA1 RON2 block inactive and Shiga inhibitor 99.9.
Screening Cc1nc2ccc3nc(NC(=O)C4COc5ccccc5O4)sc3c2s1 (stereo not given) returned Cycloheximide cs inactive, AMA1 RON2 block inactive and Shiga inhibitor inactive.
For COc1ccc(C(=O)Nc2ccc(N3CCCCC3)cc2)cc1Br the results were Cycloheximide cs 37, MARV entry inh inactive, AMA1 RON2 block inactive[11.6 µM], Shiga inhibitor 66 and LASV entry inh inconclusive.
Screening C=CCNC(=O)c1cc2c(=O)n3ccccc3nc2s1 returned Cycloheximide cs 34, AMA1 RON2 block inactive and Shiga inhibitor 72.
For CCc1[nH]nc(C(=O)N2CCCC(C(=O)c3cccc(OC(C)C)c3)C2)c1C (stereo not given) the results were Cycloheximide cs 24.1, MARV entry inh inactive, AMA1 RON2 block inactive, Shiga inhibitor 50.7 and LASV entry inh inconclusive.
`CC1(C(=O)NS(=O)(=O)c2cccc(Cl)c2)CCN1C(=O)c1ccccc1` (stereo not given) gave AMA1 RON2 block inactive.
Screening CC(/C=C/C(=O)c1ccc(C)cc1)=C\c1ccccc1 returned Cycloheximide cs 18, MARV entry inh inactive, AMA1 RON2 block inactive, Shiga inhibitor inactive and LASV entry inh inconclusive.
O=C1/C(=C\c2ccccc2)CCC/C1=C/c1ccccc1 was read as MARV entry inh inconclusive, AMA1 RON2 block inactive and LASV entry inh inconclusive.
Screening NS(=O)(=O)c1ccc(N/C=C\C(=O)c2ccc(F)cc2)cc1 returned Cycloheximide cs 29, MARV entry inh inconclusive, AMA1 RON2 block inactive, Shiga inhibitor 65 and LASV entry inh inactive.
`CN1CCOc2cc(S(=O)(=O)NCc3ccc(S(N)(=O)=O)cc3)ccc21` gave Cycloheximide cs inactive, MARV entry inh inactive, AMA1 RON2 block inactive, Shiga inhibitor inactive and LASV entry inh inactive.
Screening COc1cccc(-c2oc3c(c2-c2ccc(Br)nc2)C(O)CCC3)c1 (stereo not given) returned AMA1 RON2 block inactive.
Cc1snc2sc(C(=O)c3ccc(F)cc3)c(N)c12 was read as Cycloheximide cs 26.3, MARV entry inh inactive, AMA1 RON2 block inactive, Shiga inhibitor 77.1 and LASV entry inh inactive.
For Cc1ccc(-c2cc(C(=O)NCc3ccccn3)c3ccccc3n2)cc1 the results were Cycloheximide cs 30, MARV entry inh inconclusive, AMA1 RON2 block inactive, Shiga inhibitor inactive and LASV entry inh inconclusive.
COc1ccc(SCCN2CCN(C)CCC2=O)cc1 was read as Cycloheximide cs inactive, AMA1 RON2 block inactive and Shiga inhibitor inactive.
Screening CCOc1ccc(NC(=O)C(Cc2ccccc2)N2C(=O)c3cccc4cccc(c34)C2=O)cc1 (stereo not given) returned Cycloheximide cs inactive, MARV entry inh inconclusive, AMA1 RON2 block inactive, Shiga inhibitor inactive and LASV entry inh inconclusive.
For COc1ccc(CCn2c(=O)[nH]c3cc(C(=O)N4CCN(c5ccccn5)CC4)ccc3c2=O)cc1OC the results were Cycloheximide cs inactive, MARV entry inh inactive, AMA1 RON2 block inactive, Shiga inhibitor inactive and LASV entry inh inactive.
`O=S(=O)(c1ccc(Cl)cc1)N1CC1c1ccccc1` (stereo not given) gave Cycloheximide cs inactive, MARV entry inh inactive, AMA1 RON2 block inactive, Shiga inhibitor inactive and LASV entry inh inactive.
For O=C(COc1ccccc1Br)NC1CCCC1 the results were Cycloheximide cs 31.9, MARV entry inh inactive, AMA1 RON2 block inactive, Shiga inhibitor 77.6 and LASV entry inh inactive.
`Cc1cccc(-n2nnc(C(=O)NCc3ccc4c(c3)OCO4)c2N)c1` gave Cycloheximide cs inactive, MARV entry inh inactive, AMA1 RON2 block inactive, Shiga inhibitor inactive and LASV entry inh inactive.
`O=C(Nc1ccc2c(c1)OCO2)c1cnc(Cl)c(Cl)c1` gave MARV entry inh inactive, AMA1 RON2 block inactive and LASV entry inh inactive.
COc1cccc(C2=NOC(C(=O)NCc3cccs3)C2)c1 (stereo not given) was read as Cycloheximide cs 26, MARV entry inh inconclusive, AMA1 RON2 block inactive, Shiga inhibitor 54 and LASV entry inh inactive.
For CCOc1ccccc1NC(=O)c1cc2ccccc2oc1=O the results were Cycloheximide cs inactive, MARV entry inh inconclusive, AMA1 RON2 block inactive, Shiga inhibitor inactive and LASV entry inh inactive.
For CC(=O)c1c(C)nc(C)nc1NC(=O)Cc1ccccc1 the results were Cycloheximide cs inactive, MARV entry inh inactive, AMA1 RON2 block inactive, Shiga inhibitor inactive and LASV entry inh inactive.
Screening Cc1[nH][nH]c(=O)c1N=Nc1ccc(F)cc1 returned Cycloheximide cs inactive, AMA1 RON2 block inactive and Shiga inhibitor inactive.
For COc1cc(-c2nnc(CSc3nnc(Nc4ccc(C(C)C)cc4)s3)o2)cc(OC)c1OC the results were Cycloheximide cs 19, MARV entry inh inconclusive, AMA1 RON2 block inactive, Shiga inhibitor inactive and LASV entry inh inconclusive.
Screening C/C(=N\OCC(=O)OCC(=O)N(C)c1ccccc1)c1ccc2c(c1)OCO2 returned AMA1 RON2 block inactive.
Cc1nc(SCC(=O)Nc2cccnc2Cl)nc(C)c1C was read as Cycloheximide cs inactive, MARV entry inh inactive, AMA1 RON2 block inactive and Shiga inhibitor inactive.
Cc1ccc(-c2cc(C(=O)N3CCOCC3)c3ccccc3n2)o1 was read as MARV entry inh inactive, AMA1 RON2 block inactive and LASV entry inh inactive.
`Cc1cc(C)c2c(N)c(C(=O)NN)sc2n1` gave Cycloheximide cs 45, AMA1 RON2 block inactive and Shiga inhibitor 78.
For O=[N+]([O-])c1cc2c(cc1[N+](=O)[O-])OCCOCCOCCOCCO2 the results were Cycloheximide cs inactive, MARV entry inh inactive, AMA1 RON2 block inactive, Shiga inhibitor inactive and LASV entry inh inactive.
Screening COc1ccc(-c2cc(C(=O)N3CCN(c4ccccc4)CC3)c3ccccc3n2)cc1 returned Cycloheximide cs 27, MARV entry inh inconclusive, AMA1 RON2 block inconclusive, Shiga inhibitor 63 and LASV entry inh inconclusive.
